Experimental data from PubChem BioAssay (NCATS).
Inconclusive results are not listed. Unless noted, calls come from the whole dose curve.

Target: Glucocorticoid receptor (Homo sapiens) (UniProt P04150)
Experiment: GR-EFC Redistribution (AID 451); note: potency is the fitted concentration of half-maximal effect
Details: CHO-K1 GR-EFC translocation, beta-gal luminescence, 2 h
How it was run: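 CHO-K1 cells expressing nuclear EA and GR-ED fragments of b-gal; compounds titrated up to 46 uM final, 2 h at 37 C. GR nuclear translocation read as complemented b-gal luminescence after 1 h RT detection.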

Glucocorticoid receptor (Homo sapiens), sequence (P04150 whole entry, looked up): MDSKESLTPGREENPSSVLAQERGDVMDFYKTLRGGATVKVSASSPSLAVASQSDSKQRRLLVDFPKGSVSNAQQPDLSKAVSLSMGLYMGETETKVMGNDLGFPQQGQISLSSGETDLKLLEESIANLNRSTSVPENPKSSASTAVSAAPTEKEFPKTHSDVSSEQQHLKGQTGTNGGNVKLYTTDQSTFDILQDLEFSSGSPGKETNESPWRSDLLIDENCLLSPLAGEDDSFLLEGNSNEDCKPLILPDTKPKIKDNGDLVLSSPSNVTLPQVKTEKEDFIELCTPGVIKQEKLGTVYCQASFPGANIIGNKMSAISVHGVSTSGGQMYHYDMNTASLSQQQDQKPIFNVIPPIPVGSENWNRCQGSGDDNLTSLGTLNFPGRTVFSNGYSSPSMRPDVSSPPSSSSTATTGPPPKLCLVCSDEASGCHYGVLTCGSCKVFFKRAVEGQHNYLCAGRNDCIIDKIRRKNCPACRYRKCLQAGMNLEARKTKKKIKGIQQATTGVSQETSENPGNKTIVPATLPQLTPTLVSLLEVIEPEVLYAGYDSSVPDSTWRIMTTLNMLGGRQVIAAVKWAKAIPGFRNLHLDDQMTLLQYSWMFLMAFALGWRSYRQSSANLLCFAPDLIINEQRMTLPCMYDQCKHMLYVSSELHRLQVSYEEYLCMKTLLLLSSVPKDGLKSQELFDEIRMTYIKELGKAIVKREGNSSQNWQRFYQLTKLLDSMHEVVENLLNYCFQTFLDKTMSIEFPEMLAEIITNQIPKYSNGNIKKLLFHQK

Potency, inactive:
Cc1cccc(CNc2ncnc3ccc(-c4ccc(C(=O)N(C)C)cc4)cc23)c1 > 46 µM
O=[N+]([O-])c1ccc(S(=O)(=O)Cc2ccccc2)c2nonc12 > 9.22 µM
CCN(CC)CCN1c2ccccc2Sc2ccc3ccccc3c21 > 9.22 µM
Oc1c(C(O)(c2ccccc2)c2ccc3ccccc3c2O)ccc2ccccc12 > 9.22 µM
Nc1nc(Sc2ccc([N+](=O)[O-])c3nonc23)c2[nH]cnc2n1 > 9.22 µM
C[C@@H]1CCCN(C[C@@H](O)CN2CCCc3ccccc32)C1 > 9.22 µM
CN(C)CCCN1c2ccccc2Sc2ccc3ccccc3c21 > 9.22 µM
CN(C)CCCN1c2ccc3ccccc3c2Sc2cccc(Cl)c21 > 9.22 µM
O=C1c2ccccc2C(O)(O)[C@@]1(O)[C@]1(O)C(=O)c2ccccc2C1(O)O > 9.22 µM
CC(=O)Nc1ccc(Cc2ccc3[nH]c(=O)cc(C)c3c2)cc1 > 9.22 µM
ClC(=Nc1cccc2ccccc12)N(c1ccccc1)c1ccccc1 > 9.22 µM
CC(=O)Nc1nc(NC(C)=O)c2[nH]c(CO)nc2n1 > 9.22 µM
OCCCNc1ncnc2[nH]ncc12 > 9.22 µM
COc1ccc(C(=O)[C@H](Br)[C@H](Br)C(=O)O)cc1 > 9.22 µM
C[N+](C)([O-])CCC=C1c2ccccc2CCc2ccccc21 > 9.22 µM
COCCn1c(=O)c(CCc2ccccc2)nc2cnc(Oc3cccc(Cl)c3)nc21 > 46 µM
O=C1C(Cl)=C(Sc2nnc3c4ccccc4c4ccccc4c3n2)C(=O)c2ccccc21 > 9.22 µM
CC(CC(=O)O)(CC(=O)O)c1ccccc1 > 9.22 µM
CN(C)CCCn1c2c3ccccc3ccc2c2oc(=O)c3ccccc3c21 > 9.22 µM
COc1cccc2c1[C@H](CO)N1[C@H](C#N)[C@@H]3C[C@H](C(=O)O)[C@@H]([C@@H]1C2)N3C > 9.22 µM
Cc1ccc(-c2nc(-c3nccc4ccccc34)oc2-c2ccccc2)cc1 > 9.22 µM
Oc1ccc2ccccc2c1CN(Cc1c(O)ccc2ccccc12)C1CCCCC1 > 9.22 µM
O=C(c1ccncc1)N1CCC2(CCCN(c3cccc(-c4ccccc4)c3)C2)CC1 > 46 µM
CCC1=C(C[C@H]2NCCc3ccccc32)C[C@@H]2c3cc(OC)c(OC)cc3CCN2C1 > 9.22 µM
C[C@H]1CC(C)(C)C[C@@](OCCN2CCCCC2)(c2ccccc2)C1 > 9.22 µM
CN1CCN(c2ncc3nc(-c4ccccc4)c(=O)n(Cc4ccc(F)cc4)c3n2)CC1 > 46 µM
CN(C)c1ccc(N=Nc2cccc3ccoc23)cc1 > 9.22 µM
N#Cc1c(NC(=O)C(F)(F)F)sc2c3c(=O)c4ccccc4c(=O)c=3oc3ccccc3c12 > 9.22 µM
Nc1ncnc2c([C@@H]3O[C@@H](CO)[C@H](O)[C@@H]3O)nsc12 > 9.22 µM
COc1ccc(-c2csc3c2[N+]2=CCC=C2C3=O)cc1 > 9.22 µM
CN(C)CCCN1c2ccc(O)cc2Sc2ccc(Cl)cc21 > 9.22 µM
N[C@@](CCc1ccccc1)(C(=O)O)c1ccccc1 > 9.22 µM
COc1ccc(Oc2ncc3nc(CCc4ccccc4)c(=O)n(C4CC4)c3n2)cc1 > 46 µM
C=C(C)COc1ccc2c(c1)CCC1C2CC[C@]2(C)C(=O)/C(=N/O)CC12 (some centres not stated) > 9.22 µM
O=C1c2ccccc2-c2cc([N+](=O)[O-])c([N+](=O)[O-])cc21 > 9.22 µM
COc1ccc2nc3cc(Cl)ccc3c(Nc3ccc(O)c(CN4CCN(C)CC4)c3)c2c1 > 9.22 µM
C[C@@]12CC[C@@H]3[C@@H](CC[C@H]4C[C@@H](O)CC[C@]43C)[C@H]1CC[C@@H]2c1cc(C(F)(F)F)n[nH]1 > 9.22 µM
COc1ccc2c(c1)N(CC[C@H]1CCCCN1C)c1ccccc1S2 > 9.22 µM
CSc1ccc2c(c1)N(CCCN(C)C)c1ccccc1S2 > 9.22 µM
CC(=O)O[C@H]1CC[C@@]2(C)C(=CC[C@@H]3[C@@H]4CC[C@H](c5cc(C(F)(F)F)n(C(C)=O)n5)[C@]4(C)CC[C@@H]32)C1 > 9.22 µM

Target: Mitogen-activated protein kinase 10 (Mus musculus) (UniProt Q61831)
Experiment: JNK3 AlphaScreen Assay (AID 530; active = well fitted curve in either direction with a large enough effect, not every such curve was filed as active;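 note: kinase came from lysate of stimulated human HepG2 cells; signal reports phosphorylation of biotinylated GST-cJun 1-79 at Ser73 with 10 µM ATP; % is set by controls: 0 for no effect and ±100 for the full control effect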)
Details: JNK3 lysate, c-Jun phosphorylation; series mostly up to 11.4 µM; activity change, negative = inhibition: at the top concentration
How it was run: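 Activity was read by AlphaScreen after JNK3-containing HepG2 lysate (cytokine pre-activated) phosphorylated biotinylated GST-cJun with 10 uM ATP at room temperature. Phospho-Ser73 cJun antibody with Protein-A acceptor beads provided detection.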

Activity change, negative = inhibition, inactive:
Cc1cccc(CNc2ncnc3ccc(-c4ccc(C(=O)N(C)C)cc4)cc23)c1 -12.5% [at 57.1 µM]
O=[N+]([O-])c1ccc(S(=O)(=O)Cc2ccccc2)c2nonc12 -11.4%
CCN(CC)CCN1c2ccccc2Sc2ccc3ccccc3c21 0.094%
Nc1nc(Sc2ccc([N+](=O)[O-])c3nonc23)c2[nH]cnc2n1 -6.47%
C[C@@H]1CCCN(C[C@@H](O)CN2CCCc3ccccc32)C1 -1.73%
CN(C)CCCN1c2ccccc2Sc2ccc3ccccc3c21 5.85%
CN(C)CCCN1c2ccc3ccccc3c2Sc2cccc(Cl)c21 -2.29%
O=C1c2ccccc2C(O)(O)[C@@]1(O)[C@]1(O)C(=O)c2ccccc2C1(O)O -1.43%
CC(=O)Nc1ccc(Cc2ccc3[nH]c(=O)cc(C)c3c2)cc1 5.69%
ClC(=Nc1cccc2ccccc12)N(c1ccccc1)c1ccccc1 -0.203%
CC(=O)Nc1nc(NC(C)=O)c2[nH]c(CO)nc2n1 4.48%
OCCCNc1ncnc2[nH]ncc12 -0.43%
COc1ccc(C(=O)[C@H](Br)[C@H](Br)C(=O)O)cc1 4.5%
C[N+](C)([O-])CCC=C1c2ccccc2CCc2ccccc21 -1.6%
O=C1C(Cl)=C(Sc2nnc3c4ccccc4c4ccccc4c3n2)C(=O)c2ccccc21 -3.27%
CC(CC(=O)O)(CC(=O)O)c1ccccc1 -1.94%
CN(C)CCCn1c2c3ccccc3ccc2c2oc(=O)c3ccccc3c21 16.6%
COc1cccc2c1[C@H](CO)N1[C@H](C#N)[C@@H]3C[C@H](C(=O)O)[C@@H]([C@@H]1C2)N3C -1.75%
Cc1ccc(-c2nc(-c3nccc4ccccc34)oc2-c2ccccc2)cc1 22.9%
Oc1ccc2ccccc2c1CN(Cc1c(O)ccc2ccccc12)C1CCCCC1 -0.359%
O=C(c1ccncc1)N1CCC2(CCCN(c3cccc(-c4ccccc4)c3)C2)CC1 -29.3% [at 57.1 µM]
CCC1=C(C[C@H]2NCCc3ccccc32)C[C@@H]2c3cc(OC)c(OC)cc3CCN2C1 -0.732%
C[C@H]1CC(C)(C)C[C@@](OCCN2CCCCC2)(c2ccccc2)C1 8.62%
CN1CCN(c2ncc3nc(-c4ccccc4)c(=O)n(Cc4ccc(F)cc4)c3n2)CC1 27.8% [at 57.1 µM]
N#Cc1c(NC(=O)C(F)(F)F)sc2c3c(=O)c4ccccc4c(=O)c=3oc3ccccc3c12 25.2%
Nc1ncnc2c([C@@H]3O[C@@H](CO)[C@H](O)[C@@H]3O)nsc12 36.9%
COc1ccc(-c2csc3c2[N+]2=CCC=C2C3=O)cc1 -9.47%
CN(C)CCCN1c2ccc(O)cc2Sc2ccc(Cl)cc21 2.91%
N[C@@](CCc1ccccc1)(C(=O)O)c1ccccc1 6.11%
COc1ccc(Oc2ncc3nc(CCc4ccccc4)c(=O)n(C4CC4)c3n2)cc1 27% [at 57.1 µM]
C=C(C)COc1ccc2c(c1)CCC1C2CC[C@]2(C)C(=O)/C(=N/O)CC12 (some centres not stated) -6.87%
O=C1c2ccccc2-c2cc([N+](=O)[O-])c([N+](=O)[O-])cc21 -22.5%
COc1ccc2nc3cc(Cl)ccc3c(Nc3ccc(O)c(CN4CCN(C)CC4)c3)c2c1 9.64%
C[C@@]12CC[C@@H]3[C@@H](CC[C@H]4C[C@@H](O)CC[C@]43C)[C@H]1CC[C@@H]2c1cc(C(F)(F)F)n[nH]1 3.13%
COc1ccc2c(c1)N(CC[C@H]1CCCCN1C)c1ccccc1S2 -12.7%
CSc1ccc2c(c1)N(CCCN(C)C)c1ccccc1S2 -5.53%
CC(=O)O[C@H]1CC[C@@]2(C)C(=CC[C@@H]3[C@@H]4CC[C@H](c5cc(C(F)(F)F)n(C(C)=O)n5)[C@]4(C)CC[C@@H]32)C1 -0.246%
